94 compounds from PubChem BioAssay AID1220 (Sanford-Burnham Center for Chemical Genomics, 2008) can be followed below.

In all, about 190,000 compounds went through this assay and about 1,300 (0.68%) were called active. What follows is part of a selection rich in actives, with near analogues and random picks from the rest. Unmarked numbers belong to inactive results. Rule as the data show it: active = inhibition above about 50%; inactive = the rest.

The target of this test is Mannose-6-phosphate isomerase (Homo sapiens) (UniProt P34949). As to the kind of experiment: human PMI inhibitors, high substrate, primary screen, biochemical, fluorescence intensity, high mannose 6-phosphate (AID 1220). The conditions noted are these: recombinant PMI enzyme, coupled fluorescence intensity; at 20 µM; stronger effect = higher value.
Sequence of Mannose-6-phosphate isomerase (Homo sapiens) (P34949 whole entry, looked up): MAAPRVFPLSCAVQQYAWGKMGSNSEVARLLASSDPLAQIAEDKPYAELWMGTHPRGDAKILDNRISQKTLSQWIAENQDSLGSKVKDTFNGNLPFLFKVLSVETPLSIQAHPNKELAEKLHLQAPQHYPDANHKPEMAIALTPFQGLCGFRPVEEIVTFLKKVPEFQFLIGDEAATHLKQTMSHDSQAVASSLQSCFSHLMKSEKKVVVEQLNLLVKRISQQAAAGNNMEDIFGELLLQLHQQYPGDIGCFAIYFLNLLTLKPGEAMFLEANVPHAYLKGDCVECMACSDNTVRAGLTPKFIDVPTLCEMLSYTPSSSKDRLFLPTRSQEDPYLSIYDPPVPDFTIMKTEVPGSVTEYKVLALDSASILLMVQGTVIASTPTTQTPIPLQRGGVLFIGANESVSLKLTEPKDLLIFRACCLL
By inhibition is commonly meant the change of the read-out against control, counted positive when it falls. `COc1cccc(-n2c(Cc3cc(=O)[nH]c(=O)[nH]3)nnc2SCC(=O)N2CCC(C)CC2)c1`: the inhibition was 3.3%.
To `CN(CC#CC1(O)c2ccccc2-c2ccccc21)Cc1ccccc1` belongs 0.8%; to `Cn1cnc2cc(NC(=O)c3ccc(Cl)cc3)ccc21`, -16.1%; to `CCCCNC(=O)CCC(=O)Nc1ccc2nc(N3CCN(C)CC3)cc(C)c2c1`, 12%.
Next, `COc1cc(/C=C(\C#N)c2nc3ccccc3s2)cc([N+](=O)[O-])c1O`: 71.2% (active); `C#CCOCCOCCOCCNc1nc(N2CCN(C(=O)[C@H](C)n3cc(CCCN=C(N)N)nn3)CC2)nc(N2CCN(C(=O)[C@H](Cc3ccc(O)cc3)n3cc(CCO)nn3)CC2)n1`: -38%.
To `C=CCOC(=O)C1=C[C@@H](c2ccccc2)C[C@@H](OCc2ccc(CO)cc2)O1` belongs -6.1%.
As to `CN(C(=O)c1cccnc1)c1nnc(-c2ccccn2)s1`, the inhibition is 2%.
Next, `Cc1ccc(-c2cc(-c3ccccc3)nc(Cl)n2)cc1`: 12.5%; `CCOC(=O)CSc1nc2c(c(=O)[nH]c(=O)n2C)n1CCCc1ccccc1`: 2.2%.
`O=C(O)C1Sc2[nH]c(=O)sc2C2c3cc(Cl)ccc3OC(=O)C12` (centres undefined): the inhibition is 63.5% (active).
Next, `CC(C)CCNc1nc(N2CCCC2)c2c(c1C#N)CCN(C)C2`: 14.4%.
Next, `CC(C)(C)NC(=O)COC(=O)Cc1ccc(Cl)cc1`: -0.9%; `CCCNCC1C(Oc2ccc(Cl)cc2)C(=O)N1c1ccccc1C` (centres undefined): -6%.
For `CC(C)CN(Cc1c(O)ccc2c3c(c(=O)oc12)CCC3)CC(C)C`, the inhibition was 10%.
Take `C=CCc1cc(/C=C2/NC(=S)NC2=O)cc(OC)c1O`: the inhibition was 15.3%.
Next, `CCCC(=O)Nc1nnc(C2CCCO2)s1` (centres undefined): 17.6%; `O=[N+]([O-])c1ccc(Cc2ccncc2)cc1`: -1.9%.
Next, `CCOc1c(OC(C)=O)ccc(/C=C/c2ccc3cccc(OC)c3n2)c1[N+](=O)[O-]`: 11.3%; `COc1ccc(CCn2nnnc2C(CC(C)C)N2CCN(c3ncccn3)CC2)cc1OC` (centres undefined): 7.5%.
To `N#Cc1c(NCCN)nc(NCc2ccccc2)c2c1CCN(Cc1ccccc1)C2` belongs 52.6% (active); to `CCCN1C(=O)/C(=C\C=C2/Sc3ccccc3N2CCO)SC1=S`, 10.5%.
Regarding `O=P(CO)(Cc1ccccc1)Cc1ccccc1`, the inhibition was 5%.
Regarding `O=[N+]([O-])c1ccc2oc(C3CCCCC3)nc2c1`, the inhibition is 2.8%.
Next, `COc1cc(/C=C(\C#N)C(=O)NCCc2ccccc2)cc(OC)c1O`: 57.6% (active); `O=C(CCCCCn1c(=S)[nH]c2ccccc2c1=O)NCc1ccc2c(c1)OCO2`: -9.7%.
Next, `COc1ccc(CC(=O)NC(=S)Nc2ccc(S(N)(=O)=O)cc2)cc1`: -5.8%.
Consider `CC(C)(C)c1cc(N)n(-c2ccc(C(=O)O)cc2)n1`, for which the inhibition is 52.8% (active).
To `c1ccc2sc(N3CCOCC3)nc2c1` belongs -4.3%; to `Cc1cccnc1NCc1ccc(O)c2ncccc12`, 63.6% (active); to `O=C(CN1CCN(c2ccccc2O)CC1)NC(c1ccccc1)c1ccccc1`, 15.4%.
To `Nc1nonc1-n1nnc(C(=O)O)c1-c1cccs1` belongs 0.4%; to `COCCNC(=O)CSc1nc2ccccc2c(=O)n1CCCC(=O)NCc1ccccc1`, -3%; to `Nc1nc(-c2ccco2)nc(N2CCCCC2)n1`, 2.4%.
Next, `CCOC(=O)C1(C)C=C(Nc2ccc(OC)cc2)C(=O)N1c1ccc(OC)cc1` (centres undefined): 18%; `Cc1ccc2cn[nH]c2c1[N+](=O)[O-]`: 6.8%.
With `Cc1ccccc1NC1=C/C(=N\S(=O)(=O)c2cccs2)c2ccccc2C1=O`, the inhibition is 17.2%.
Turning to `NC(=S)Nc1ccc2c(c1)OCO2`, the inhibition was 1.7%.
Next, `COCCNC(=O)/C(C#N)=C/c1cc(Br)c(O)c(OC)c1`: 15.5%; `CCOC(=O)c1ccc(N2C(=O)CC(N3CCOCC3)C2=O)cc1` (centres undefined): -0.3%; `O=C(N/N=C/c1cccc([N+](=O)[O-])c1)c1ccc(COc2ccccc2-c2ccccc2)cc1`: 0.3%.
Consider `CC1(C)CC(=O)C(C2c3ccccc3S(=O)(=O)c3ccccc32)C(=O)C1`, for which the inhibition is -5.8%.
To `O=C(COC(=O)c1ccncc1)Nc1cccc(Cl)c1` belongs 23.4%; to `Clc1cccc(CN2COc3c(cc(Cl)c4cccnc34)C2)c1`, 51.8% (active).
Next, `O=[N+]([O-])c1cc(Br)c(O)c(C=Nc2ccc(N3CCOCC3)cc2)c1`: 40.2%; `CCOC(=O)c1c(C)oc2c1c(C(c1cccnc1)N1CCN(C)CC1)c(O)c1ccccc12` (centres undefined): 28.8%; `Cc1cccc(-c2nc(CS(=O)CC(=O)N3CCCCC3)c(C)o2)c1` (centres undefined): 5.1%.
In the case of `S=C(Nc1cccc2ccccc12)NC1CCCCC1`, the inhibition was 48.3%.
`CCCN1CCCc2ccccc21`: the inhibition was -58.9%.
Turning to `Oc1ccc(C=Nc2cccc3ncccc23)c(O)c1`, the inhibition was 38.7%.
Next, `O=C1/C(=C\c2ccc(-c3ccccc3[N+](=O)[O-])o2)C(c2ccccc2)=NN1c1ccccc1`: -2.3%; `Cc1cccc(C)c1NC(=O)C1=C(O)c2sccc2N(C)S1(=O)=O`: 2.2%.
Take `O=C1CC(N2CCN(c3ccc(O)cc3)CC2)C(=O)N1c1ccc2c(c1)OCO2` (centres undefined): the inhibition is 60.4% (active).
Next, `CC1(O)C(=O)c2ccccc2N(c2ccccc2)C1=O` (centres undefined): -4.8%; `CCCCN(CC)CCNC(=O)CCC(=O)Nc1ccc2nc(N3CCN(C)CC3)cc(C)c2c1`: 58.2% (active).
To `CC(=O)NC(Cc1cc(C)ccc1C)C(=O)N1CCN(C(=O)c2ccccc2Br)CC1` (centres undefined) belongs -3.4%.
To `Cc1ccc(C(=O)/C=C/c2c[nH]c3ccccc23)cc1` belongs 54.4% (active); to `CSc1nc(O)c(C2OC(=O)c3ccccc32)c(=O)[nH]1` (centres undefined), 8.9%; to `CCOC(=O)c1c(C)c(C(=O)NCc2cccnc2)c(C)n1C`, -0.6%.
Consider `Cn1c(=O)[nH]c(=O)c2c1nc(N1CCOCC1)n2CC(O)COc1ccc2ccccc2c1` (centres undefined), for which the inhibition is 6.5%.
To `CCOc1ccc(C(=O)N[C@H](C(=O)Nc2ccc(OC)c(S(=O)(=O)N3CCOCC3)c2)C(C)C)cc1` belongs 10.3%; to `Cc1nc(-c2ccccc2)cn(O)c1=O`, 65.6% (active).
Next, `CC1CCC2(CC1)NC(=O)N(NC(=O)CCl)C2=O` (centres undefined): -10.3%; `COC(=O)c1cccc(NC(=S)N2CCOCC2)c1`: 52.1% (active).
As to `O=c1[nH][nH]c(C(F)(F)F)c1C=Nc1ccccc1Cl`, the inhibition is -6.7%.
To `COc1ccc(-c2[nH]ncc2CNCC(C)(C)N2CCOCC2)cc1F` belongs 8.1%.
To `CN(C)CCCN(C(=O)CCOc1ccccc1)c1nc2c(F)cccc2s1` belongs 54.4% (active); to `O=C(N/C(=C/c1cccs1)c1nc2ccccc2[nH]1)c1ccccc1`, -4.7%; to `CC(C)(C)c1ccc2c(c1)N(CC(=O)O)C(=O)CO2`, -8.3%.
For the compound `CC(C)C(=O)Nc1ccc2nn(-c3ccccc3)nc2c1`, the inhibition is -0.5%.
To `CCc1nnc(NC(=O)CSc2nnc3c(C)cc4c(C)ccc(C)c4n23)s1` belongs 2.3%; to `CC1CCCN(c2cc(N(C)CCO)c([N+](=O)[O-])c3nonc23)C1` (centres undefined), 18%.
To `COC(=O)C1=C(C)N(Cc2ccco2)C(=O)/C1=C\c1ccc([N+](=O)[O-])cc1` belongs -22%.
To `CCn1cc([N+](=O)[O-])c(C(=O)NCc2ccc(Cl)cc2)n1` belongs -5%.
As for `Cc1ccc(NC2=C(NC(=O)c3ccccc3)C(=O)c3ccccc3C2=O)cc1Cl`, the inhibition was 14%.
To `N#CC1=C2SCN(Cc3ccco3)CN2C(=O)CC1c1ccc(Cl)cc1` (centres undefined) belongs 53.5% (active); to `O=C(NCC1OCCCN1S(=O)(=O)c1cc(F)ccc1F)C(=O)NC1CCCCC1` (centres undefined), -0.8%.
For the compound `COc1ccc(OCC(=O)NC(CC(=O)O)c2ccc(OC)c(OC)c2)cc1` (centres undefined), the inhibition was -11.4%.
To `CCOc1cc(/C=C2\N=C(SCC)SC2=O)cc([N+](=O)[O-])c1OC(C)=O` belongs 53.1% (active); to `Cc1ccc(NC(=O)CCNC(=O)c2ccco2)cc1F`, -1.2%; to `O=C(COc1ccc(Cl)cc1)N1CCN(c2ccc([N+](=O)[O-])c(N3CCCCC3)c2)CC1`, 12.2%.
Next, `Cc1c(NC(=O)CN2CCN(c3ccc(O)cc3)CC2)c(=O)n(-c2ccccc2)n1C`: 53% (active); `CCN(CC)c1ccc2c(C)c(Cl)c(=O)oc2c1`: -1.9%; `O=C(O)C1CCCCC1C(=O)Nc1ccccc1Cl` (centres undefined): -0.8%.
On to `CCOC(=O)c1ccc(CN(Cc2ccc(C)cc2)S(=O)(=O)c2cccc([N+](=O)[O-])c2)cc1`, for which the inhibition was -10%.
Next, `Nc1nc(SCC(=O)NCC2CCCO2)n[nH]1` (centres undefined): 5.9%; `Cc1ccc(-c2nc(C3CCCN(S(=O)(=O)c4ccc(C)cc4)C3)no2)cc1` (centres undefined): 5.6%; `CCN1C(=O)/C(=C/C=C2\C=CN(CC)c3ccccc32)SC1=S`: 64.1% (active).
For the compound `COc1cc(OC)cc(-c2nnc(SCc3c(F)cccc3Cl)o2)c1`, the inhibition is 8.3%.
For the compound `C/C(CC(=O)Nc1ccccn1)=N\NC(=O)C(=O)Nc1ccccc1C`, the inhibition was 13%.
Next, `Cc1c(NC(=O)OCCSc2nc(N(C)C)nc(N(C)C)n2)sc(=S)n1C`: 5.4%; `Oc1c(C(c2ccc(Cl)cc2)N2CCCC2)cc(Cl)c2cccnc12` (centres undefined): 44.8%.
To `CC(C)(C=O)C1=CC(=O)c2ccccc2C1=O` belongs 12.2%; to `O=C(COC(=O)c1ccccc1)Nc1cc(Cl)ccc1Oc1ccccc1`, 0.2%.
